In PubChem BioAssay (NCATS) one finds Potency and viability (% of control) data, which are given here for 40 molecules.

Values joined by “and” are separate entries in the source; they are usually repeats but may differ in a detail not shown here. Equal entries are not always repeated. Records with an inconclusive call do not appear. More than one record can exist for a structure, and the calls need not agree. Active and inactive are the calls of the source. The call rests on the fitted dose curve; in most records, active means well fitted cell-killing curve with a large enough effect; inconclusive means small, poorly fitted or top-dose-only effect, or effect the other way; inactive means no such curve, though single readings can be large or run the other way.
Potency means the concentration at half of the fitted maximal effect.

The test can be described thus: Viability qHTS for spleen associated tyrosine kinase inhibitor (SYKi) naive MV4-11 cells (AID 1963823). Further: nearly all actives have a fitted effect of over 40% in size. Particulars: MV4-11 AML viability, CellTiter-Glo luminescence, 72 h; series mostly up to 45 µM. An excerpt: Department of Medicine, Hematology/Oncology
University Hospital Frankfurt, Germany.
Trials have shown promising clinical activity of the selective SYK inhibitor entospletinib in patients with high expressing HOXA9/MEIS1 acute leukemias. As the development of resistance mechanisms is a common problem in the use of targeted drugs, we performed a chemical library screen to identify drug sensitivities in SYK inhibitor resistant AML cells. […] Glucocorticoids are potent immunosuppressants which work in part by inhibiting the transcription of cytokine genes.
Described herein is a viability screen to look for activity in the SYK inhibitor naive cell line against four NCATS compound libraries (MIPE 5.0, NPC, NPACT, and Kinase) totaling 11372 compounds. Active hits were reacquired for confirmation and further secondary assay testing.
SEQUENCE No. (e.g., 1, 2, 3, etc.); […] (e.g., Cells, Incubation, Reagent, etc.); VALUE; DESCRIPTION.
1; Media; 2uL; white, solid-bottom Corning assay plate.
2; Compounds; 23nL; Echo acoustic dispenser.
3; Cell; 5uL; 500 cells per well.
4: Incubation; 72hr; 37 C, 5% CO2, 95% humidity.
5; Reagent; 3uL; CellTiter-Glo reagent (Promega).
6; Incubation; 10min; room temperature.
7; Detection; Luminescence; ViewLux plate reader (PerkinElmer).
NOTES (numbers refer to Sequence numbers above
1. Quantitative high-throughput screening (qHTS) of small molecule compounds was conducted on naive SYKi MV4-11 cell line.
2. Twenty-three nanoliter of small molecule compounds were added to each assay plates using the Echo acoustic dispenser (Beckman Coulter).
3. Cells were seeded into the assay plates at a final density of 500 cells in 5uL of media per well using the Multi-drop Combi dispenser.
4. Plates were covered with stainless steel gasketed lids and incubated for 72 hours at standard cell culture conditions.
5. Viability was assessed by adding 3uL of CellTiter-Glo detection reagent (Promega).
6. Plates were covered with gasket lids and incubated for 10 minutes at room temperature.
7. Luminescence was measured on a ViewLux plate reader (PerkinElmer).
For orientation: In qHTS, concentration-response curves come from the screen itself.
As for `CCCCC1(COC(=O)CCC(=O)O)C(=O)N(c2ccccc2)N(c2ccccc2)C1=O`, the Potency result was “inactive”.

As to `COCCN(C)Cc1ccc2nc3sc(C(=O)N(C)C4CCCCC4)cn3c2c1`, the Potency result was “inactive”.

As to `CC1(C(=O)O)CCCC2(C)C1CCC13CC(CCC21)C1(CO)OC31` (stereo not given), the Potency entry was “inactive”.

Take `Cc1cc(CN)cc(C)c1NC(=O)c1ccc(-c2cc(Cl)ccc2Cl)o1`: the Potency is 6.51 µM (active).

For `COc1ccc(S(=O)(=O)N(C(C)=O)c2ccccc2/C=C/c2cc[n+]([O-])cc2)cc1`, the Potency is 0.934 µM (active).

As for `c1cc(-c2cnn3cc(-c4ccc(N5CCNCC5)cc4)cnc23)c2cccnc2c1`, the Potency was 0.662 µM (active).

With `O=C(N[C@@H](c1ccccc1)[C@@H]1CCCCN1)c1cccc(C(F)(F)F)c1Cl`, the Potency was 16.6 µM (active).

Consider `CNS(=O)(=O)Nc1nccc(Cc2c(C)c3ccc(Oc4ncccn4)cc3oc2=O)c1F`, for which the Potency is 0.417 µM (active).

For `COc1ccc(/C=C/C(=O)O[C@@H]2[C@@H](O)[C@@H](O)[C@H](O[C@@H]3C=C(CO)[C@H]4[C@H](O[C@@H]5O[C@H](CO)[C@@H](O)[C@H](O)[C@H]5O)OC=C[C@H]43)O[C@H]2C)cc1O`, the Potency entry was “inactive”.

In the case of `O=C(C1=CCN2c3c(cccc31)OC[C@H]2CN1CCOCC1)c1cccc2ccccc12`, the Potency was 14.6 µM (active).

Turning to `Cn1cnc(-c2cc3nccc(Oc4ccc(NC(=S)NC(=O)Cc5ccccc5)cc4F)c3s2)c1`, the Potency was 0.0259 µM (active).

For the molecule `Cc1ccc(C(=O)c2cc(O)c(O)c([N+](=O)[O-])c2)cc1`, the Potency is 20.9 µM (active).

Consider `C=CC(=O)Nc1cc(Nc2ncc(Cl)c(-c3c[nH]c4ccccc34)n2)c(OC)cc1N(C)CCN(C)C`, for which the Potency is 0.058 µM (active).

For the molecule `Cc1onc(-c2c(F)cccc2Cl)c1C(=O)N[C@@H]1C(=O)N2[C@@H]1SC(C)(C)[C@@H]2C(=O)O`, the Potency result is “inactive”.

Regarding `CC/C=C\C(O)C(O)C1=C(C)C(=O)C2(O1)C(=O)NC(OC)(C(=O)c1ccccc1)C2O` (stereo not given), the Potency entry was “inactive”.

As for `O=C(O)[C@@H]1[C@H]2C[C@H]3c4[nH]c5ccccc5c4CCN3C[C@@H]2CC[C@@H]1O`, the Potency was 2.66 µM (active).

For `C[C@@]12CC3(S(=O)(=O)O)OC(O1)[C@]1(COC(=O)c4ccccc4)[C@H]3C[C@]21O[C@@H]1O[C@H](CO)[C@@H](O)[C@H](O)[C@H]1O`, the Potency result was “inactive”.

On to `Nc1nc(N)c2nc(-c3cccc(O)c3)cnc2n1`, for which the Potency is 1.84 µM (active).

For the molecule `OC[C@H]1O[C@@H](n2cnc3c(NCc4ccc(O)cc4)ncnc32)[C@H](O)[C@@H]1O`, the Potency is 1.03 µM (active).

With `CCCCCCCC/C=C\CCCCCCCCN`, the Potency result is “inactive”.

`C=C1C(=O)O[C@@H]2C3C(=C(C)[C@@H](O)[C@@H](OC(=O)/C(=C/C)COC(C)=O)[C@@H]12)C(=O)[C@H]1O[C@@]31C` (stereo not given in full): the Potency was 2.82 µM (active).

Regarding `NCCCCCC(=O)O`, the Potency entry is “inactive”.

With `O=C(O)c1cn(C2CC2)c2cc(N3CCNCC3)c(F)cc2c1=O`, the Potency entry is “inactive”.

Consider `CC(=O)N(CC(O)CN(C(C)=O)c1c(I)c(C(=O)NCC(O)CO)c(I)c(C(=O)NCC(O)CO)c1I)c1c(I)c(C(=O)NCC(O)CO)c(I)c(C(=O)NCC(O)CO)c1I` (stereo not given), for which the Potency entry was “inactive”.

As to `OC[C@@H](O)[C@@H](O)[C@H](O)[C@H](O)CO`, the Potency entry was “inactive”.

With `NC(=O)[C@H]1CCS[C@@H]2C[C@]3(CCCN3C(=O)Cc3ccc(NC(=O)COc4ccc(Cl)cc4Cl)cc3)C(=O)N12`, the Potency was 3.26 µM (active).

With `CC(Oc1ccc(O)cc1)(P(=O)(O)O)P(=O)(O)O`, the Potency entry is “inactive”.

`CC1OC(OC2C(OC3C(O[C@H]4CC[C@@]5(C)C(CC[C@]6(C)C5C(=O)C=C5C7CC(C)(C)CC(O)[C@]7(C)CC[C@]56C)C4(C)C)OC(C(=O)O)C(O)C3O)OCC(O)C2O)C(O)C(O)C1O` (stereo not given in full): the viability (% of control) is 54.7% [at 9.25 µM] (inactive).

For the molecule `Cn1ncc(Cl)c1-c1cc(C(=O)N[C@H](CN)Cc2ccc(F)c(F)c2)sc1Cl`, the Potency was 9.2 µM (active) and 5.9 µM (active).

Turning to `COc1cc(CCCO)ccc1O[C@@H]1O[C@H](CO)[C@@H](O)[C@H](O)[C@H]1O`, the Potency entry is “inactive”.

For `CC(C)CC1OC(=O)C2CCCN2C(=O)CCNC(=O)C(Cc2ccccc2)NC(=O)C(C(C)C)N(C)C(=O)C(C(C)C)N(C)C1=O` (stereo not given), the Potency result was “inactive”.

Turning to `Nc1[nH]c(=O)ncc1F`, the Potency entry was “inactive”.

As to `COc1ccc(NC(=O)C2C[C@H](C)CC[C@H]2C(C)C)cc1` (stereo not given in full), the Potency entry is “inactive”.

For the molecule `CC(C)[C@@H](C)/C=C/[C@@H](C)[C@H]1CC[C@H]2C3=CC=C4C[C@@H](O)CC[C@]4(C)C3=CC[C@]12C`, the Potency was 16.4 µM (active).

As to `CC(=O)OC[C@@]12C(=O)C[C@@H](C)[C@]3(C[C@@H](c4ccoc4)O[C@H]3OC(C)=O)[C@H]1CCC[C@]21CO1`, the Potency result is “inactive”.

With `Cc1c(NC(=O)c2cc(C(N)=O)nc3cc(F)ccc23)c(C(F)(F)F)nn1Cc1ccc(C#N)cc1`, the Potency entry is “inactive and 14.8 µM (active)”.

Take `Nc1ncnc2nc(-c3ccc(N4CCOCC4)nc3)cc(-c3cccc(Br)c3)c12`: the Potency was 4.68 µM (active).

Consider `CC1(C)CC[C@]2(C(=O)O[C@@H]3O[C@H](CO)[C@@H](O)[C@H](O)[C@H]3O)[C@H](O)C[C@]3(C)C(=CCC4[C@@]5(C)CC[C@H](O[C@@H]6OC[C@@H](O)[C@H](O)[C@H]6O)[C@@](C)(C(=O)O)C5CC[C@]43C)[C@@H]2C1` (stereo not given in full), for which the Potency result is “inactive”.

For `Cn1cc(-c2c[nH]c3ncnc(N4CCOCC4)c23)cn1`, the Potency is 13.2 µM (active).

`CC(=O)NC1C(OC(C)(C)C2CCC3(C)C=C(C4CCC5C4(C)CC(O)C4OC(C(C)(C)O)CCC45C)CCC3O2)OC(CO)C(O)C1O` (stereo not given): the Potency was 1.93 µM (active).
